Data published in the supplement of paper PMC11732987, “Enantioselective OTUD7B fragment discovery through chemoproteomics screening and high-throughput optimisation” (Communications Chemistry, 2025).

Experiments:
Assay in all cases: log2 ratio of Biotin-Ahx-Ub-VS probe labelling (fragment/DMSO); higher = less target engagement (more negative = stronger competition), active = hit call of the paper (q ≤ 0.05, log2 ratio ≤ -1)
Details in all cases: compound concentration: 200 uM; treatment time: 3 h
[1] = target: T1, USP19 (UniProt O94966)
T1 sequence (whole entry): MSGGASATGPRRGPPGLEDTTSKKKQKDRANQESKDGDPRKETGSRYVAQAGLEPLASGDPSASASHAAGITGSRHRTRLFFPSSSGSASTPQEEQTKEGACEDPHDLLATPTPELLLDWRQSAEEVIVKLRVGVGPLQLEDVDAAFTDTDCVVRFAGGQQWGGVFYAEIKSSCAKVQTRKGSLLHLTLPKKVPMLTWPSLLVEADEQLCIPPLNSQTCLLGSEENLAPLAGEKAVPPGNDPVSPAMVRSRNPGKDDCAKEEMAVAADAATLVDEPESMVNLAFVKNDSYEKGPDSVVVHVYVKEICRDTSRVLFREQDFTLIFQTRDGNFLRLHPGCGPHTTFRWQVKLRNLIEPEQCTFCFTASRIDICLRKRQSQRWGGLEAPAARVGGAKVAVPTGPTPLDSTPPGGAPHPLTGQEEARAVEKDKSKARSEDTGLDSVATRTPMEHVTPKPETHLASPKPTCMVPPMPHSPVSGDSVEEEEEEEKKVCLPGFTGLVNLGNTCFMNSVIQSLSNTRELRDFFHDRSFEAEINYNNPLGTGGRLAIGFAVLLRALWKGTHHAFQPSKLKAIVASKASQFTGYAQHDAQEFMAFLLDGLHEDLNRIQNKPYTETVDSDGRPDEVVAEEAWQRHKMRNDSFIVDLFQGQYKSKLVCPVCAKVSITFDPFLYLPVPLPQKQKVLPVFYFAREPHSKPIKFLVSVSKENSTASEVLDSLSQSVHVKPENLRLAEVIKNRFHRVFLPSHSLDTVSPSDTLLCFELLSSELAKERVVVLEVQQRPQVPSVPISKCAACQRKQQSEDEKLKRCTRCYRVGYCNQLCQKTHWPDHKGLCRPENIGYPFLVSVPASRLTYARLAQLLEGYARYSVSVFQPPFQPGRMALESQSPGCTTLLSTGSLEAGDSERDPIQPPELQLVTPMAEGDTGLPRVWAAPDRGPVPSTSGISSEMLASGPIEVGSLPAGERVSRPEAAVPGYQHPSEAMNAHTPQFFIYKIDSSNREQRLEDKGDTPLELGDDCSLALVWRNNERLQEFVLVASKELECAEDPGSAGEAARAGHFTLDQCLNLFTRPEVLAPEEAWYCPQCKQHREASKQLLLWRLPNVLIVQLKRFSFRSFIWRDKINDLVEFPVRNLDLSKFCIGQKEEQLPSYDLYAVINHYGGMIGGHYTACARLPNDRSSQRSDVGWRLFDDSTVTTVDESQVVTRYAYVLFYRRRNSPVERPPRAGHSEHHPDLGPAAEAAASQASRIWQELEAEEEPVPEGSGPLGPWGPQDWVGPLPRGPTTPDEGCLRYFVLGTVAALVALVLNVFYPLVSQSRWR
Summary of the method: (§1)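 HEK293T lysate, 495 µg per sample in Tris/CHAPS/IGEPAL buffer with protease inhibitors, was treated in triplicate with fragment at 200 µM or vehicle for 3 h and then with Biotin-Ahx-Ub-VS at 0.5 µM final for 1 h. Labelled DUBs were NeutrAvidin-enriched, digested with LysC and trypsin, and run by diaPASEF LC-MS/MS. Spectronaut label-free quantities were global-median-normalised, and values are average log2 fragment/vehicle ratios by unpaired t-test on proteins with ≥2 unique peptides.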

[2] = target: USP24 (UniProt Q9UPU5)
Summary of the method: as §1

[3] = target: T2, USP25 (UniProt Q9UHP3)
T2 sequence (whole entry): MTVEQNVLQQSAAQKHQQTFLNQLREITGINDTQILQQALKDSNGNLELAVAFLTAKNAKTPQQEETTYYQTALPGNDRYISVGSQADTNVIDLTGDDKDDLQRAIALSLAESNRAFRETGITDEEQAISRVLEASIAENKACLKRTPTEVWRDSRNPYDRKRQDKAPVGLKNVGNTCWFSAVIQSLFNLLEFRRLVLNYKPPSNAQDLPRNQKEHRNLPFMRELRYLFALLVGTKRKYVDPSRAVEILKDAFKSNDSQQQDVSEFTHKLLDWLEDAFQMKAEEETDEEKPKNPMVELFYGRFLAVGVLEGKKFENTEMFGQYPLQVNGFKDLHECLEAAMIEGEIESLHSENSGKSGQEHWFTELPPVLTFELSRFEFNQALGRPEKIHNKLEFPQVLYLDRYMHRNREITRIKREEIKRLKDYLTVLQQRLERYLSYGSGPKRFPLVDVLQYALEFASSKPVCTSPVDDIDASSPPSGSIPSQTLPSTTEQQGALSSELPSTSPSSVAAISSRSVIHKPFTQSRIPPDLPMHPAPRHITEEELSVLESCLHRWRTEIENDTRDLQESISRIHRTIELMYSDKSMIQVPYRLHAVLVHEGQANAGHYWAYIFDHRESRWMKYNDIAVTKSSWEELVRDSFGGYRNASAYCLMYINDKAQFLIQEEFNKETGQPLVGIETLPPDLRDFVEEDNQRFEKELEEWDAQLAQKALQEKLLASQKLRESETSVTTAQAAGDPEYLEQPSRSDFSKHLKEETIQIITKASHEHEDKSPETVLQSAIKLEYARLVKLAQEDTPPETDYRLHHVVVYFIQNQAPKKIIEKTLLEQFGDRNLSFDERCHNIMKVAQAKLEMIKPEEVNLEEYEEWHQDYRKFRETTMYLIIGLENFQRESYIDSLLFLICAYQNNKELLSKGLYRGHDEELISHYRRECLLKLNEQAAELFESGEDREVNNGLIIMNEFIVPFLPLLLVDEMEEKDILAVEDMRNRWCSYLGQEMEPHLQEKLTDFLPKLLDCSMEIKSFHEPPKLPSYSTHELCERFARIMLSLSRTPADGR
Summary of the method: as §1

[4] = target: T3, USP28 (UniProt Q96RU2)
T3 sequence (whole entry): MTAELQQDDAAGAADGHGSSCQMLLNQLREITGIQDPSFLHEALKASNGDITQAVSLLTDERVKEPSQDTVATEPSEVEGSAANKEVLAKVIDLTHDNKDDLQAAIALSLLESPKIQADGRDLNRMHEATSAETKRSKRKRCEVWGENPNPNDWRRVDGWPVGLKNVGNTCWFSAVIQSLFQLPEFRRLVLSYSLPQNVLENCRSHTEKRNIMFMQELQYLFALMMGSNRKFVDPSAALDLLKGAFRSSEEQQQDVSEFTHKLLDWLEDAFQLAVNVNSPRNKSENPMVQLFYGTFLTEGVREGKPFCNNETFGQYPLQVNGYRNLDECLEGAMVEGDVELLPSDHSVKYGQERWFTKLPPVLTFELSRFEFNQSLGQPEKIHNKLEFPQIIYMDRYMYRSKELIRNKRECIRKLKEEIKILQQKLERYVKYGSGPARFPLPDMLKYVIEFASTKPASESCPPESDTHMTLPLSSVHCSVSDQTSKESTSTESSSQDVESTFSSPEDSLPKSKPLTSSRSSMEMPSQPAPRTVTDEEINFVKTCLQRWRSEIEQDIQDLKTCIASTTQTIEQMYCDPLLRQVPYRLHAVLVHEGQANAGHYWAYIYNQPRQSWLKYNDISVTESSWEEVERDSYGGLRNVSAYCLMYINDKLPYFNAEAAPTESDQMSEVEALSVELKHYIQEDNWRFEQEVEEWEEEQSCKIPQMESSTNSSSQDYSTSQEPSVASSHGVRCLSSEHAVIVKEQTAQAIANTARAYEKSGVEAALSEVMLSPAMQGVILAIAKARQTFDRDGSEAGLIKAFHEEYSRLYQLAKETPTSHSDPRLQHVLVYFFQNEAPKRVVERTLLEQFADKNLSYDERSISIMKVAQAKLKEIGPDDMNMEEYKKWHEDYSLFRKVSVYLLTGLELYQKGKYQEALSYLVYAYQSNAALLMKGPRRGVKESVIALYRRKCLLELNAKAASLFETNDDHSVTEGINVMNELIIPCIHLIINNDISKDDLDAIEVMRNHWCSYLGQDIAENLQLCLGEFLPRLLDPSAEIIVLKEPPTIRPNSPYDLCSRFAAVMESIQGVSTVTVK
Summary of the method: as §1

Measured: log2 ratio of Biotin-Ahx-Ub-VS probe labelling

Chain of USP24 (Q9UPU5 whole entry): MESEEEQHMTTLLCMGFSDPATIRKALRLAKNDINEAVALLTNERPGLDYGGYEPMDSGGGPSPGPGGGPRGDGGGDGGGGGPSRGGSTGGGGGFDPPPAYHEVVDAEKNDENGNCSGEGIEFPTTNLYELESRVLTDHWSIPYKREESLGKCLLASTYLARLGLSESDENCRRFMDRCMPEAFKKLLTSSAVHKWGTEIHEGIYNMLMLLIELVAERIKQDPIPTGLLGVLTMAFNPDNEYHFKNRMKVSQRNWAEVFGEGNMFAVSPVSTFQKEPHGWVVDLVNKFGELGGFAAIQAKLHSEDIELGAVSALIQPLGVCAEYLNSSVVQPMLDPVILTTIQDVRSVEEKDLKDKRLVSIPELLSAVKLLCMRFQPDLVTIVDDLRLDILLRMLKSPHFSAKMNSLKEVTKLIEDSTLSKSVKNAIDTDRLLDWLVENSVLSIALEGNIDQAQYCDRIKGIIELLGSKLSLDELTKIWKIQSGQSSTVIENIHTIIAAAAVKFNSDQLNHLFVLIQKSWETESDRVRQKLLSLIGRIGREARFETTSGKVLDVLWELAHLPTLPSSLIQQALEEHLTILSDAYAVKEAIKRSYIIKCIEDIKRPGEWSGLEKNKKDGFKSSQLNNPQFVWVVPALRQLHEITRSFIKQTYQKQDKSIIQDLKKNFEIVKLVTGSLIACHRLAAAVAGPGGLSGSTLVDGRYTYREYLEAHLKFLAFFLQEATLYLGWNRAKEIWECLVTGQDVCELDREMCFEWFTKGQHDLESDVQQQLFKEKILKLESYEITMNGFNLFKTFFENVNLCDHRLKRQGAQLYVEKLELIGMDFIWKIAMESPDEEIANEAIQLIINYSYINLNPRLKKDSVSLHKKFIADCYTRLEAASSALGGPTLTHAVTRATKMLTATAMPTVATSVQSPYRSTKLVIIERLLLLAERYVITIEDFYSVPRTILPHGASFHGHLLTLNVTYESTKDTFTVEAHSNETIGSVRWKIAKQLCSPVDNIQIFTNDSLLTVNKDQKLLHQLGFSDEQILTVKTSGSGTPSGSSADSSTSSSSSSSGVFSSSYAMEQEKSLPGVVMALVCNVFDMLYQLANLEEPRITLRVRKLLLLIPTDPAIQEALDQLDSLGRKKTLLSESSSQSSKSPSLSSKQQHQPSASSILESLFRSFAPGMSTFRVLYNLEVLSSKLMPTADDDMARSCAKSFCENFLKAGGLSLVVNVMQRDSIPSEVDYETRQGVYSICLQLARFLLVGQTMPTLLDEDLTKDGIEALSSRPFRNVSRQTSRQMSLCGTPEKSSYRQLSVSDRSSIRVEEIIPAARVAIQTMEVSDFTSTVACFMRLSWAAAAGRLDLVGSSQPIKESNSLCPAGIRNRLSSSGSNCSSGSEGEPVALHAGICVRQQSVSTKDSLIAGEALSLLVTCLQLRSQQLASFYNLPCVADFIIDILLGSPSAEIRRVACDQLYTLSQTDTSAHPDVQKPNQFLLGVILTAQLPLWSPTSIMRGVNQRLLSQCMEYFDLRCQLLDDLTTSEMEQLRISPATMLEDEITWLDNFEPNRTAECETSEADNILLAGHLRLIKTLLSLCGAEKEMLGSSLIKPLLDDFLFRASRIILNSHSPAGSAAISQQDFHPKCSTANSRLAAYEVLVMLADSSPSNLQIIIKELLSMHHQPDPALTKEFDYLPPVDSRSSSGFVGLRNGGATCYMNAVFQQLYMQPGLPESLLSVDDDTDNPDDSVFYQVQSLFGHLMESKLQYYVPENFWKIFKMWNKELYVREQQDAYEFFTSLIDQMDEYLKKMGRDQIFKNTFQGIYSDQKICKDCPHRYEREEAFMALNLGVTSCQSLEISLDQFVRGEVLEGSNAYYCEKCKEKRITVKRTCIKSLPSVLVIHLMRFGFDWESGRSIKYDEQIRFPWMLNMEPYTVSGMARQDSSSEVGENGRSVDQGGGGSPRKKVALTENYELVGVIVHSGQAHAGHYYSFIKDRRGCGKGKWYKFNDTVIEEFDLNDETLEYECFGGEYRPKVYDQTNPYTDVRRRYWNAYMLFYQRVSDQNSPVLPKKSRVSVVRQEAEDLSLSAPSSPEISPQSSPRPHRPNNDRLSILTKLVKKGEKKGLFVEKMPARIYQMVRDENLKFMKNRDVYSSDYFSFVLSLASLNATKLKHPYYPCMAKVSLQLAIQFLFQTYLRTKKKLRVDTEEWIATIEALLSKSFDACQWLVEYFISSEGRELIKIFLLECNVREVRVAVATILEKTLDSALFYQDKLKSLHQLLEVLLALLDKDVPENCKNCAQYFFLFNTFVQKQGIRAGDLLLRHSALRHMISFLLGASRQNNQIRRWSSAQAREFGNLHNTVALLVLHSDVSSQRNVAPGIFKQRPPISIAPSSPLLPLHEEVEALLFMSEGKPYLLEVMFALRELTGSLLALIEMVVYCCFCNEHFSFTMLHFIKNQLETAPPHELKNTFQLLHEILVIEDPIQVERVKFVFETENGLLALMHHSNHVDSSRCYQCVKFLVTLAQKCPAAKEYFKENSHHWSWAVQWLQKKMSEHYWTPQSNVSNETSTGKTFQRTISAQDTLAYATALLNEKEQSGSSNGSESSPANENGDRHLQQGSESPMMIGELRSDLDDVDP

O=C(CCl)N1CCCC2CCCCC21 (centres undefined)
inactive: [1] -0.188 | [2] -0.697 | [3] -0.193 | [4] -0.333
